High-throughput results: PubChem BioAssay, National Center for Advancing Translational Sciences (NCATS)
D1 ag: human D1 receptor agonism. P21728. activation, % at 2 µM. HEK293 T-REx D1 cells, calcium flux, agonist mode. AID 504660. 360,000 compounds, 1% hits; note: 0% is about no effect
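Tetracycline-induced HEK293 TREx D1 cells, force-coupled to calcium signalling, were dye-loaded with a no-wash calcium kit. Compound was pin-added after a 10 s baseline. Fluorescence was read kinetically at 1 cycle/s for 180 s, with calcium rises flagged as agonism.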
TRHR agonist-1: agonists of human TRH receptor | P34981 | TRHR cells, calcium flux fluo-8, FDSS agonist mode | activation, % at 2 µM | 360,000 compounds, 0.18% hits | AID 493084; note: 0% is about no effect
Target sequence (P34981 whole entry, looked up): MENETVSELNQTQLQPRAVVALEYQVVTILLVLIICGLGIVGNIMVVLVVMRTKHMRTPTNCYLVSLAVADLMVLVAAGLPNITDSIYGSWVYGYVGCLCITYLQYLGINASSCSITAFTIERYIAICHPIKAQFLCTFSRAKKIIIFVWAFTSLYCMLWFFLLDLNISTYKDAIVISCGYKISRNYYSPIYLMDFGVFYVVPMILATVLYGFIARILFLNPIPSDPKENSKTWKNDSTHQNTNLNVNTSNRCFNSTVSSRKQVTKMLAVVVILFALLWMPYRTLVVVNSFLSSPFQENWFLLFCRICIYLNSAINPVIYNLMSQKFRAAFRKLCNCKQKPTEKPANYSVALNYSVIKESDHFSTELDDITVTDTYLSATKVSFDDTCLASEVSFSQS
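TRHR-expressing cells, plated overnight in medium with 10% serum, were loaded with fluo-8 calcium dye at room temperature. After a 10 s baseline, library compound was pin-added and calcium release was recorded kinetically (ex 480/em 530) as agonist response.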
TRHR enhancer-1: allosterically enhances the human TRH receptor. enhancement, % at 2 µM. TRHR cells, fluo-8 calcium fluorescence, EC20 TRH enhancement. P34981. AID 493056. 360,000 compounds, 0.66% hits; in the data active = enhancement above about 30%; note: 0% is about no effect
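Enhancer read-out: after compound pinning and an initial kinetic agonist-mode read, an EC20 of TRH (10 nM final) was injected and fluo-8 calcium signal (Ex 480/Em 530) followed at 1 s/cycle for 100 cycles in TRHR-expressing cells.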
D1 antagonist: blocks dopamine activation of the human D1 receptor. 360,000 compounds, 3.2% hits. HEK293 TREx D1 cells, calcium flux, dopamine EC80; hits give low values. activity change, negative = inhibition, % at 10 µM. P21728. AID 504652; in the data active = activity change below about -30%; note: % is set by controls: 0 for no effect and ±100 for the full control effect
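Allosteric or orthosteric antagonism assessed as attenuation of the calcium response to EC80 dopamine, added 180 s after compound, in induced HEK293 Trex D1 cells loaded with no-wash calcium dye.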
D1 PAM: human D1 dopamine receptor positive modulation. P21728. HEK293 TREx D1 cells, calcium flux, dopamine EC20 potentiation. potentiation, % at 10 µM. 360,000 compounds, 0.036% hits; in the data active = potentiation above about 30%; note: 0% is about no effect
TRHR enhancer-2: human TRH receptor allosteric enhancement confirmation; shares compounds with TRHR enhancer-1; TRH receptor cell assay, enhancer confirmation qHTS; 970 tested, under 10 active; activity change, negative = inhibition, % at 46.1 µM; active = well fitted curve in the direction sought with a large enough effect; inconclusive = small, poorly fitted or top-dose-only effect, or another doubt; inactive = no such curve, though single readings can be large; an effect the other way counts as inactive or inconclusive;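 note: compound effect scored on response to added TRH at EC20 of 10 nM; 0% is about no effect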
TRHR agonist-2: human TRH receptor agonism confirmation; TRHR-expressing cells, agonist activation read-out; 970 compounds, 8% hits; shares compounds with TRHR enhancer-1; Potency, µM (top dose mostly 46.1 µM), for inactives: top-dose activation, most hits filed as activators; active = well fitted curve in the direction sought with a large enough effect; inconclusive = small, poorly fitted or top-dose-only effect, or another doubt; inactive = no such curve, though single readings can be large; an effect the other way counts as inactive or inconclusive; note: potency is the fitted concentration of half-maximal effect; 0% is about no effect; nearly all actives have a fitted effect of over 75% in size
Numbers without * were called inactive; ? = inconclusive; nt = no result given. Only some compounds are listed: those with a hit (about 4.7% of all), similar ones and a draw of the others. Cut-off read from the data, not from the text of the source, unless noted: active = activation above about 30%; inactive = the rest.

SMILES | D1 ag | TRHR agonist-1 | TRHR enhancer-1 | D1 antagonist | D1 PAM | TRHR enhancer-2 | TRHR agonist-2
Cc1ccc2c(CC(=O)OCC(=O)N(CC(C)C)c3c(N)n(Cc4ccccc4)c(=O)[nH]c3=O)coc2c1 | 4.0 | 0.4 | 49.2* | -16.5 | -3.0 | -0.4 | ?
COc1ccc2c(C#N)c3ccccn3c2c1 | 18.3 | 9.8 | 47.2* | -16.5 | -5.8 | -9.6 | ?
Cc1ccc(-n2ncc3c(NCCCN(C)C)ncnc32)cc1Cl | 22.0 | 0.9 | -0.4 | -12.0 | -2.4 | nt | nt
Cc1cccc(C)c1-n1ncc(C(=O)N2CCN(c3ccccc3)CC2)c1C1CCN(C(=O)OC(C)(C)C)CC1 | 2.1 | 1.0 | -4.9 | 4.2 | -3.8 | nt | nt
CCCCNS(=O)(=O)c1ccc(NC(=O)C(Sc2ccccc2)c2ccccc2)cc1 (stereo not given) | 13.5 | 27.2 | 1.9 | 14.9 | -4.1 | -2.9 | ?
N#Cc1ccc(-c2cccnc2)nc1SCC(=O)c1ccccc1 | 108.4* | 37.7* | -2.7 | -28.4 | 0.2 | -5.2 | 4.6%
COc1ccccc1C1(O)CCN(C(=O)c2cccs2)CC1 | 0.2 | 0.0 | 46.3* | -3.0 | -5.4 | -3.4 | 0.5%
O=C(CNC(=O)c1ccccc1)NC1(C(=O)NC2CCCC2)CCCCC1 | -0.1 | -0.4 | -5.3 | 1.6 | 0.1 | nt | nt
CCOc1nc(Nc2cc(Cl)ccc2OC)nc(OCC)n1 | -0.2 | 0.9 | 2.4 | -1.7 | -3.5 | nt | nt
Cc1ccc2c(c1)cc1c(=O)n(CC(=O)NC3CCCCC3)nc(C)n12 | 1.1 | 0.0 | 0.2 | -5.7 | -3.9 | nt | nt
Cc1ccc(-c2nn(CC(=O)O)c(=O)c3ccccc23)cc1 | -1.8 | -0.3 | -2.7 | -6.0 | -4.0 | nt | nt
O=C(N/N=C/c1c(O)ccc2ccccc12)c1ccc(Br)o1 | 97.4* | 50.8* | 3.8 | -1.9 | 22.7 | 1.1 | 18.4µM*
O=S(=O)(Nc1cnc2ccccc2c1)N1CCCCCC1 | 4.3 | 1.3 | 47.9* | 12.9 | -6.3 | 2.0 | 4.1%
O=C(Cn1cncn1)c1ccccc1Br | 0.6 | 0.3 | 43.7* | 1.5 | 0.3 | -1.1 | 1.4%
CCc1ccccc1NC(=O)c1ccc2c(O)c(S(=O)(=O)c3ccc(OC)cc3)c(=O)[nH]c2c1 | 3.8 | 1.1 | -7.0 | 15.0 | -5.8 | nt | nt
C[C@@H](C(=O)NCc1ccccc1)[C@@H]1C[C@@]1(C)[C@@H](NC(=O)OCc1ccccc1)c1ccccc1 | 12.9 | -0.6 | 3.8 | -0.2 | 2.3 | nt | nt
Cc1nc2cc(O)ccc2n1C | 1.3 | 1.9 | 61.4* | 8.1 | -4.0 | -3.4 | 1.0%
N#Cc1ccccc1S(=O)(=O)N1CCN(C(=O)C2COc3ccccc3O2)CC1 (stereo not given) | 1.0 | -0.5 | 54.1* | -1.3 | 7.9 | -9.6 | ?
Cc1ccc(S(=O)(=O)c2nc(-c3ccccc3F)oc2N2CCCCC2)cc1 | 4.5 | -2.1 | 3.7 | -2.5 | -3.8 | nt | nt
CCOc1ccc(N=C2NC(=O)C(CC(=O)O)S2)cc1 (stereo not given) | 3.4 | 1.2 | 53.2* | -4.0 | -3.3 | -11.0 | -0.9%
COc1ccc(NC(=O)Cn2cnc3c(oc4ccccc43)c2=O)cc1OC | 3.5 | -0.2 | -4.0 | -9.8 | -3.2 | nt | nt
Cc1ccc(-c2nc(C)c(CCNC(=O)C(=O)Nc3cc(C)ccc3C)s2)cc1 | 4.7 | 0.0 | 3.6 | 3.7 | -1.0 | nt | nt
COc1ccccc1Nc1nc(-c2cccs2)cs1 | 0.7 | 1.4 | 44.3* | -24.0 | -5.6 | -4.9 | 4.8%
CC(=O)NN=C1CCC(c2ccccc2)CC1 (stereo not given) | 1.2 | 0.0 | -1.9 | -2.8 | -9.1 | nt | nt
CCN(CC)N=Nc1ccc(S(N)(=O)=O)cc1 | 8.8 | 0.3 | 57.5* | -5.0 | -7.0 | 2.7 | 2.8%
O=C(CSc1nc2ccccc2c(=O)n1CC1CCCO1)NCC1CCCO1 (stereo not given) | 0.5 | 0.3 | 1.8 | 5.4 | -1.4 | nt | nt
